This passage reports outcome, inhibition and potentiation results from PubChem BioAssay.

The inhibition is how much of the control response was suppressed.

The subject of assay [1] is TRPC4 beta (transient receptor potential cation channel C4), mouse. Briefly: TRPC4 cation channel opening, retest – cell-based, Fluo4 calcium, HEK293 TRPC4beta/mu-opioid, duplicates, 10 µM, confirmation (AID 2426;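 active = fluorescence ratio normalized to control raised more than 50% in primary screen plus both repeat runs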). The conditions noted are these: Fluo4 calcium fluorescence, at 10 µM; stronger effect = higher value.
Assay [2] has as its system transient receptor potential cation channel C4 beta (TRPC4), mouse. Briefly: TRPC4 cation channel opening, second retest – cell-based, second round, Fluo4, HEK293 TRPC4beta/mu-opioid, 1 µM, confirmation (AID 2461;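 active = primary screen active and over 50% activation in each of two duplicate runs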). The conditions noted are these: Fluo4 calcium fluorescence, at 1 µM; stronger effect = higher value.
Assay [3] concerns TRPC4 (transient receptor potential cation channel C4 beta), mouse. Briefly: potentiation of DAMGO EC20 TRPC4 response – cell-based, second round, Fluo-4, HEK293 TRPC4beta/mu-opioid, 1 µM, confirmation (AID 2554). The conditions noted are these: DAMGO EC20, Fluo-4 calcium flux, at 1 µM; stronger effect = higher value. In general terms: Calcium assays in cells follow changes in intracellular calcium, usually with a dye or a luminescent sensor.

The subject of assay [4] is TRPC4 beta (transient receptor potential cation channel C4), mouse. In words: potentiation of DAMGO EC20 TRPC4 response – cell-based, Fluo-4, HEK293 TRPC4beta/mu-opioid, confirmation (AID 2555;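 active = primary screen hit whose calcium fluorescence ratio, in both repeats, exceeds the weak agonist control mean by 3 SD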). The conditions noted are these: DAMGO EC20, Fluo-4 calcium flux, at 10 µM; stronger effect = higher value.
Assay [5] concerns the target Short transient receptor potential channel 4 (Mus musculus) (UniProt Q9QUQ5). In words: blockers of DAMGO-evoked TRPC4 calcium flux – cell-based, Fluo4, HEK293 TRPC4beta/mu-opioid, confirmation (AID 2636;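 active = calcium signal cut by more than 3 SD below the full-agonist control yet still positive, in both repeats and the earlier primary screen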). The conditions noted are these: at 10 µM; stronger effect = higher value.
Assay [6] has the same target. In words: blockers of DAMGO-evoked TRPC4 calcium flux – cell-based, second round, Fluo4, HEK293 TRPC4beta/mu-opioid, 1 µM, confirmation (AID 2637;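 active = calcium signal ratio cut to more than 3 SD under the fully stimulated control mean yet still positive, in both repeats and the primary screen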;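 for inhibition: percent of integrated ratio relative to wells lacking test compound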). The conditions noted are these: at 1 µM; stronger effect = higher value.
Assay [7] shares this target. Briefly: calcium entry via TRPC4 opening agents – cell-based, HEK293 TRPC4/mu-opioid, Fluo-4 calcium, dose response (AID 434937;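 active = primary screen activator hit with a dose response curve and TRPC4 channel activation at any tested dose; inactive = no activation, no dose response, or not a primary hit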).
Assay [8] shares this target. In words: potentiation of DAMGO-evoked TRPC4 calcium signal – cell-based, HEK293 TRPC4/mu-opioid, Fluo-4 calcium, EC20 DAMGO, dose response (AID 434941;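 active = earlier screen potentiator hit that boosts the TRPC4 ion channel at some dose, with a dose response; inactive = no potentiation, no dose response, or not a prior hit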;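 note: calcium entry triggered by an EC20 dose of DAMGO at the co-expressed mu-opioid receptor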).
Assay [9] addresses Short transient receptor potential channel 6 (Mus musculus) (UniProt Q61143). In words: TRPC6 blockade by TRPC4 inhibitor hits – cell-based, HEK293, membrane potential dye, duplicate, selectivity assay for TRPC4 inhibitor project, confirmation (AID 434948;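 active = active in primary screen and both duplicates, each dropping signal beyond three positive-control SD with fluorescence still positive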). The conditions noted are these: HEK293 TRPC6, membrane potential dye fluorescence, at 10 µM, stimulated with maximal-effect acetylcholine; stronger effect = higher value.

Assay [10] shares this target. Briefly: TRPC6 opening by TRPC4 activator hits – cell-based, HEK293, membrane potential dye, duplicate, selectivity assay for TRPC4 activator project, confirmation (AID 434950;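 active = membrane potential signal rise above negative control mean plus 3 SD in both duplicates, also active in the earlier TRPC4 screen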). The conditions noted are these: HEK293 TRPC6, membrane potential fluorescence, at 10 µM; activation: stronger effect = higher value; outcome: activation.
Assay [11] shares this target. Briefly: positive modulators of mouse TRPC6 channel – HEK293 cells, membrane potential dye, duplicate, selectivity assay for TRPC4 potentiator project, confirmation (AID 434952;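 active = compound raising the membrane signal above positive-control mean plus 3 SD in both repeats, and a primary screen hit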). The conditions noted are these: HEK293 TRPC6, membrane potential dye fluorescence, at 10 µM, maximal acetylcholine added after compound; stronger effect = higher value.
Assay [12] has as its target Short transient receptor potential channel 4 (Mus musculus) (UniProt Q9QUQ5). In words: calcium flux activators in TRPC4/5HT1a cells, counter-screen for TRPC4 activator project, cell-based, second counter screen, HEK293 TRPC4/5HT1a, Fluo-4 (AID 434977;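 active = calcium signal rise above buffer-control mean plus 5 SD in both duplicates, and also a hit in the primary screen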). The conditions noted are these: Fluo-4 calcium flux, at 10 µM; stronger effect = higher value.
A short description of assay [13]: serotonin-gated TRPC4 signal block – cell-based, second counter screen, HEK293 TRPC4/5HT1a, Fluo-4, counter-screen for TRPC4 inhibitor project, confirmation (AID 434978;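 active = primary screen active whose calcium signal fell more than 3 SD beyond the full-serotonin control mean in both duplicate plates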;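 for outcome: serotonin given first at submaximal then at maximal dose after compound preincubation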). The conditions noted are these: Fluo-4 calcium flux, at 10 µM, serotonin added to trigger calcium flux; stronger effect = higher value. A general note: A counterscreen serves to expose hits that act by an unwanted route or on another target.

Assay [14] deals with TRPC4 (mouse), co-expressed with 5HT1a in HEK293. In words: enhancement of serotonin-evoked TRPC4 response – cell-based, second counter screen, HEK293 TRPC4/5HT1a, Fluo-4, counter-screen for TRPC4 potentiator project, confirmation (AID 434979;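 active = signal rise over 3 SD above mean of control wells given weak agonist, in both repeats and first screen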). The conditions noted are these: Fluo-4 calcium flux, at 10 µM, serotonin added at its EC20 dose; stronger effect = higher value.
A short description of assay [15]: nonspecific calcium rise without TRPC4 – cell-based, HEK293 mu-opioid receptor line, counter-screen for TRPC4 activator project, confirmation (AID 449723;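 active = hit in primary screen, with calcium signal over 5 SD above buffer well mean in both duplicates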;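 note: counter screen cells carry the mu-opioid receptor alone and lack TRPC4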). The conditions noted are these: HEK293 mu-opioid cells, Fluo-4 calcium fluorescence, at 10 µM; stronger effect = higher value.
The nature of assay [16]: nonspecific potentiation of DAMGO calcium response – cell-based, HEK293 mu-opioid receptor line, counter-screen for TRPC4 allosteric potentiator project, confirmation (AID 449724;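 active = calcium signal rise more than 3 SD above the low-dose agonist control mean, in both duplicate plates and the primary screen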;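 note: HEK293 cells carrying mu-opioid receptor only with no TRPC4 channel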). The conditions noted are these: HEK293 mu-opioid receptor cells, Fluo-4 calcium flux, at 10 µM, compound added before EC20 DAMGO stimulus; stronger effect = higher value.

For part of these data: Results with a measured potency or affinity are listed apart. Calls of active or inactive are those of the source.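 Rule for the calls, unless noted: active = primary screen hit whose fluorescence ratio, in both repeats, exceeds the weak agonist control mean by 3 SD; inactive = the rest.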

Short transient receptor potential channel 4 (Mus musculus), sequence (Q9QUQ5 whole entry, looked up): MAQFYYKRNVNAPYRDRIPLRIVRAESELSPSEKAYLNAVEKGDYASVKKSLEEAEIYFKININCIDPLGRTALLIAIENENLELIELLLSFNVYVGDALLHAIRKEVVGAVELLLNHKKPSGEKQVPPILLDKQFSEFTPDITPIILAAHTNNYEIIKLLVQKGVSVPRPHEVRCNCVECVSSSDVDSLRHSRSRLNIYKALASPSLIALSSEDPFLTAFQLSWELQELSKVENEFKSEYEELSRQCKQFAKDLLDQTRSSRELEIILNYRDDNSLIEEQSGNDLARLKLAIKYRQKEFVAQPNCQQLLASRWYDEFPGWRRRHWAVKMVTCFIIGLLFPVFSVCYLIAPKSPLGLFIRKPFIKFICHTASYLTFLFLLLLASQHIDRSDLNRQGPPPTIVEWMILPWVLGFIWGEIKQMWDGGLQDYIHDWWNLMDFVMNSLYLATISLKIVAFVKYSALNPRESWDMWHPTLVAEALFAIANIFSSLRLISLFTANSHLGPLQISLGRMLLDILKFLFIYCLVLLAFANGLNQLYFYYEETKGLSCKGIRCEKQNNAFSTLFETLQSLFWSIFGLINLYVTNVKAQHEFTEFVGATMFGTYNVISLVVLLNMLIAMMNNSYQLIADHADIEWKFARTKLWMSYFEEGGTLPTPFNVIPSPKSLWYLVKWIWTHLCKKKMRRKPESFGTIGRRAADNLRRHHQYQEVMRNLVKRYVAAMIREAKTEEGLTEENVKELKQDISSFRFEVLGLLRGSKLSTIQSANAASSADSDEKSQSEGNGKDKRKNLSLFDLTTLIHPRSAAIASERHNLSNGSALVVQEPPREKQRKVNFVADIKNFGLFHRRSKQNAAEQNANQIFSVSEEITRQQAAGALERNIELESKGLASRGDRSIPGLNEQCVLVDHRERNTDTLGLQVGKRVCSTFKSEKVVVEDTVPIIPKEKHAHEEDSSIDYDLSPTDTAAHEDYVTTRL
Short transient receptor potential channel 6 (Mus musculus), sequence (Q61143 whole entry, looked up): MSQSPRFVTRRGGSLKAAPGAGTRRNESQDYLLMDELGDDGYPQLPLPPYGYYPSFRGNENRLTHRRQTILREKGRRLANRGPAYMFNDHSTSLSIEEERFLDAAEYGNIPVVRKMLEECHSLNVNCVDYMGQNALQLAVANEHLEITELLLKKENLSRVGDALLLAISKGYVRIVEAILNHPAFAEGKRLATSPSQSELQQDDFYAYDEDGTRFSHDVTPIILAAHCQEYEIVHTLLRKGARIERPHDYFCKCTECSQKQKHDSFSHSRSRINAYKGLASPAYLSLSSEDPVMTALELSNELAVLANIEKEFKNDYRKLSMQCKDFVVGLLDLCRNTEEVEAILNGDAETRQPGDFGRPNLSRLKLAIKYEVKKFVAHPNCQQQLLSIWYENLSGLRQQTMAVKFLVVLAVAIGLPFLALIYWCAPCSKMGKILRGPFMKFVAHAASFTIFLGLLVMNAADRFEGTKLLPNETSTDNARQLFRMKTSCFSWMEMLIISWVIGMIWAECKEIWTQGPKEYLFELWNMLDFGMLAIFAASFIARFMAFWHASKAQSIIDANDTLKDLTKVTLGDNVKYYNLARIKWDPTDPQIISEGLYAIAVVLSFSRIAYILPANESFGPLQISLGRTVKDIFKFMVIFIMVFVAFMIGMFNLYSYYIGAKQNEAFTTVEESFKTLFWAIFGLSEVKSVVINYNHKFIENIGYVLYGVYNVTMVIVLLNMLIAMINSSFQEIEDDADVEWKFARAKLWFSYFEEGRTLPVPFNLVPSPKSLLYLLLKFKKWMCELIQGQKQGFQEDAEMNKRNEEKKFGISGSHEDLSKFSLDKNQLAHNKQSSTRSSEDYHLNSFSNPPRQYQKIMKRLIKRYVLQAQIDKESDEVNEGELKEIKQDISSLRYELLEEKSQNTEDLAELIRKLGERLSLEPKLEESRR

As to `CN(C)CCCN(C(=O)c1ccc(S(=O)(=O)N2CCCC2)cc1)c1nc2c(F)cc(F)cc2s1`, the outcome in assay [1], in [2], in assay [3], in assay [4], in assay [6] and in assay [7] was inactive. For the same compound, the result in assay [8], in assay [9], in assay [10], in [11], in assay [12] and in assay [13] was inactive. The result in [14], in assay [15] and in assay [16] was inactive. Besides, the inhibition in assay [5] is 68% (active).

As to `CC(/C=C1\SC(=S)N(C(C(=O)O)C(C)C)C1=O)=C\c1ccccc1` (stereo not given), the outcome in assay [1], in assay [2], in assay [3], in assay [4], in assay [6] and in assay [7] was inactive. Moreover, the outcome in [8], in assay [9], in assay [10], in [11], in [12] and in assay [14] was inactive. Further, the outcome in assay [15] and in assay [16] was inactive. In addition, the inhibition in assay [5] was 99% (active); in assay [13], 16% (active).

`CCOC(=O)C1=NN(c2ccccc2C)C2=NC(C)=C(C(=O)OC)C(c3cccc(OC)c3)N12` (stereo not given): the result in assay [1], in assay [2], in assay [3], in assay [4], in assay [6] and in assay [7] was inactive. The result in [8], in assay [9], in assay [10], in [11], in assay [12] and in assay [14] was inactive. Moreover, the result in assay [15] and in assay [16] was inactive. The inhibition in [5] is 75% (active); in assay [13], 20.5% (active).

For `O=C(c1cccc(C(=O)N2CCN(c3ccc(F)cc3)CC2)c1)N1CCN(c2ccc(F)cc2)CC1`, the outcome in assay [1], in assay [2], in [3], in [4], in assay [7] and in [8] was inactive. Moreover, the outcome in assay [9], in assay [10], in [11], in assay [12], in [14] and in assay [15] was inactive. Further, in assay [16], the result was inactive. Also, the inhibition in assay [5] was 88% (active); in assay [6], 53% (active); in assay [13] it was 42% (active).

`COc1cccc(O)c1CN1CCCC(C(=O)c2cccc(C(F)(F)F)c2)C1` (stereo not given): the result in [1], in assay [2], in assay [3], in [4], in assay [6] and in assay [7] was inactive. Further, the result in assay [8], in [9], in assay [10], in assay [11], in assay [12] and in assay [14] was inactive. In addition, the result in assay [15] and in assay [16] was inactive. The inhibition in [5] is 70% (active); in assay [13] it was 34.3% (active).

Consider `CCOC(=O)C1(Cc2cccc(OC)c2)CCN(Cc2cccc(O)c2)CC1`, for which the outcome in assay [1], in assay [2], in [3], in assay [4], in assay [7] and in assay [8] was inactive. Further, the call in assay [9], in assay [10], in assay [11], in assay [12], in [13] and in assay [14] was inactive. Besides, the outcome in assay [15] and in assay [16] was inactive. The inhibition is 84% (active) in assay [5] and 43% (active) in assay [6].

Take `COc1ccc(C2CC2/C(=N/O)c2ccccc2)cc1` (stereo not given): the outcome in [1], in [2], in assay [3], in assay [4], in assay [6] and in [7] was inactive. Besides, the result in assay [8], in assay [9], in assay [10], in [11], in assay [12] and in [14] was inactive. Further, the outcome in assay [15] and in assay [16] was inactive. For the same compound, the figures for the inhibition in assay [5] and in [13] were 94% (active) and 7.57% (active), respectively.

With `COc1ccc2c(c1)sc(N)[n+]2Cc1cc(C)cc2cccnc12`, the outcome in [1], in assay [2], in assay [3], in assay [4], in [6] and in assay [7] was inactive. Also, the outcome in [8], in assay [10], in [11], in assay [12], in assay [14] and in assay [15] was inactive. Also, the result in assay [16] was inactive. The inhibition in assay [5] is 99% (active); in assay [9], 37% (active); in [13], 28.6% (active).

As for `COC(=O)C1=C(C)N(Cc2ccccc2)C(=S)N[C@H]1c1ccccc1`, the outcome in assay [1], in [2], in [3], in assay [4], in [6] and in assay [7] was inactive. The outcome in assay [8], in assay [9], in assay [10], in [11], in assay [12] and in assay [14] was inactive. Also, the result in assay [15] and in [16] was inactive. The inhibition in [5] is 73% (active); in assay [13] it was 25.6% (active).

Turning to `C=CCc1ccccc1OCC(CN1CCCCC1)OC(C)=O` (stereo not given), the result in [1], in assay [2], in assay [3], in [4], in assay [7] and in assay [8] was inactive. For the same compound, the compound was classed as inactive in assay [9], in assay [10], in assay [11], in [12], in [13] and in [14]. In addition, the outcome in assay [15] and in assay [16] was inactive. Moreover, the inhibition in [5] is 74% (active); in assay [6], 43% (active).

With `CC(C)Sc1nc2sc3c(c2c2nnc(SCC(=O)NCc4ccco4)n12)CCCC3`, the outcome in assay [1], in [2], in assay [3], in assay [4], in assay [6] and in [7] was inactive. Besides, the result in assay [8], in assay [9], in assay [10], in [11], in assay [12] and in assay [14] was inactive. The outcome in assay [15] and in assay [16] was inactive. Besides, the inhibition in [5] was 78% (active); in [13], 16.9% (active).

Consider `CCCn1c(NC(=O)c2ccc(Cl)c(S(=O)(=O)N3CCCC3)c2)nc2ccccc21`, for which the outcome in assay [1], in [2], in assay [6], in assay [7], in assay [8] and in assay [9] was inactive. Further, the compound was called inactive in assay [10], in assay [11], in [12], in [13], in assay [15] and in assay [16]. In addition, the potentiation was 10% (active) in [3], 24% (active) in assay [4] and 6.75% (active) in assay [14]. In addition, the inhibition in assay [5] is 69% (active).

Turning to `Clc1cccc(C[n+]2cc(-c3ccccc3)n3c2CCC3)c1`, the outcome in [1], in assay [2], in [3], in [4], in [7] and in [8] was inactive. The compound was called inactive in assay [9], in assay [10], in [11], in [12], in assay [14] and in assay [15]. Besides, the outcome in assay [16] was inactive. Moreover, the values for the inhibition in [5], in assay [6] and in assay [13] were 95% (active), 51% (active) and 15.5% (active), respectively.

Take `CCC1C=C(c2ccccc2)C=CN=C1N(CC)CC` (stereo not given): the outcome in assay [1], in assay [2], in assay [3], in [4], in assay [6] and in [7] was inactive. Besides, the result in [8], in assay [9], in assay [10], in assay [11], in assay [12] and in [14] was inactive. Moreover, the outcome in [15] and in assay [16] was inactive. The inhibition in assay [5] was 93% (active); in [13], 26.5% (active).

Turning to `Oc1ccc(Nc2nc(N3CCCC3)c3ccccc3n2)cc1`, the result in [1], in [2], in assay [3], in assay [4], in assay [6] and in assay [7] was inactive. The result in [8], in assay [10], in assay [11], in assay [12], in assay [14] and in assay [15] was inactive. Also, the result in assay [16] was inactive. Besides, the inhibition in assay [5] was 95% (active); in assay [9], 39.5% (active); in assay [13] it was 36.8% (active).
